{"source": "PubChem BioAssay (NCI)", "note": "“And” between values parts separate entries of the source, which are not always exact repeats. Identical values can stand only once. The panel holds about 83,000 compounds, 20% with a hit somewhere; the sample as a whole holds those more often.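 Cell lines were cultured in 96-well plates, exposed to a single compound concentration, and assessed for percent growth 48 hours later.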 The source made the active and inactive calls."}
{"system": "MOLT-4 leukemia", "assay": "NCI-60 one-dose screen, 48 h (100 = growth as untreated, 0 = no growth, -100 = all killed)", "conditions": "10 µM", "method": "(§1) Growth inhibition of the MOLT-4 human tumor cell line is measured as a screen for anti-cancer activity. Cells are grown in 96 well plates and exposed to the test compound for 48 hours. Compounds are tested at a single concentration, which is 10^-5 M for most compounds. The reported endpoint is percent growth (GI% or GIPRCNT), where numbers from 0 - 100% represent growth inhibition, and numbers from -100% - 0 represent cell death. For example, a value of 40 represents 60% growth inhibition. A value of 0 means no net growth occurred over the course of the experiment. A value of -40 indicates 40% of cells at the beginning of the experiment died by the end of the experiment. A value of -100 means all cells are dead at the end of the experiment.\n(§2) NCI-60 Human Tumor Cell Lines Screen was performed using the standard one-dose NCI protocol, which is described in more detail at https://dtp.cancer.gov/discovery_development/nci-60/default.htm.\n(§3) Compounds with GIPRCNT values below 10 were considered active. Activity score was based on GIPRCNT using the following formula: […]\n(§4) Score is 0 for GIPRCNT values of 100 or above, 50 for GIPRCNT values of 0, and 100 for GIPRCNT values of -100."}
{"smiles": "COc1ccc(-c2cscc2N)cc1", "growth": "66.4% (inactive)"}
{"smiles": "O=C(Nc1c(Cl)cccc1Cl)Oc1cccc2cccnc12", "growth": "16.6% (inactive)"}
{"smiles": "O=C(Nc1cccc(Br)c1)Oc1cccc2cccnc12", "growth": "115% (inactive)"}
{"system": "MOLT-4 leukemia", "assay": "NCI-60 one-dose screen, 48 h (100 = growth as untreated, 0 = no growth, -100 = all killed)", "conditions": "10 µM unless noted", "method": "as §1, §2, §3, §4"}
{"smiles": "Cc1ccc2nc(-[n+]3cc4ccccc4cc3C)ccc2c1", "growth": "44.7% (inactive)"}
{"smiles": "O=C(Oc1cccc2cccnc12)c1ccccc1", "growth": "80% (inactive)"}
{"smiles": "CC(C)(C)c1ccc(O)c(C2CCCCC2)c1", "growth": "-31.9% (active)"}
{"smiles": "CCOC(=O)/C=C/c1ccc([N+](=O)[O-])o1", "growth": "-3.02% (active)"}
{"smiles": "Cn1c2ccccc2c2nnc(N/N=C/c3ccccn3)nc21", "growth": "-21.7% (active)"}
{"smiles": "Cc1cc2nc(CS)[nH]c2cc1C", "growth": "-39.5% (active)"}
{"smiles": "CCOc1ccc(-c2nc3ccc(-c4nc5ccc(N6CCN(C)CC6)cc5[nH]4)cc3[nH]2)cc1", "growth": "-60.5% (active)"}
{"smiles": "O=C(/C=C/c1cccc(Cl)c1)c1ccccc1", "growth": "90.7% (inactive) and 86.1% (inactive)"}
{"smiles": "c1ccc2c(c1)Nc1cc3ccccc3cc1N2", "growth": "20.9% (inactive)"}
{"smiles": "CCC(CCCN(CC)CCc1ccccc1)OC(=O)c1cc(OC)c(OC)c(OC)c1", "note": "(stereo not given)", "growth": "87.1% (inactive)"}
{"smiles": "NC(=O)/C=C/C(=O)c1c(Cl)cccc1Cl", "growth": "-26.3% (active)"}
{"smiles": "O=C1c2cccnc2-c2nccc3c2c1nc1cc(Br)ccc13", "growth": "-39.5% (active) and -31% (active)"}
{"smiles": "Oc1c(Cl)cc(Cl)c2cccnc12", "growth": "37.1% (inactive) and 35.7% (inactive)"}
{"smiles": "COc1ccccc1OC(=O)Oc1ccccc1OC", "growth": "93.9% (inactive) and 92% (inactive)"}
{"smiles": "Cc1c2ccccc2c(C)c2c1ccc1ccccc12", "growth": "71.1% (inactive)"}
{"smiles": "C[n+]1c(/C=C/c2ccc([N+](=O)[O-])cc2)ccc2ccccc21", "growth": "90.7% (inactive)"}
{"smiles": "O=C1c2ccccc2C(=O)c2sc(Nc3cccc(Cl)c3)nc21", "growth": "-19.6% (active)"}
{"smiles": "CCOC(=O)c1c(C)[nH]c(CO)c1C", "growth": "96.6% (inactive)"}
{"smiles": "COc1ccccc1/C=C\\C(=O)c1ccccc1", "growth": "58.1% (inactive)"}
{"smiles": "O=[N+]([O-])c1ccc(N=Nc2ccc(O)cc2O)cc1", "growth": "36.7% (inactive)"}
{"smiles": "COC(=O)Nc1nc2ccc(C(=O)c3ccccc3)cc2[nH]1", "growth": "19.3% (inactive) and 7.52% (active) and 7.55% (active)"}
{"smiles": "CN(C)CCOc1ccc2c(c1)C(=O)/C(=C\\c1ncc([N+](=O)[O-])n1C)C2", "growth": "-32.1% (active)"}
{"smiles": "O=C1c2ccccc2C(=O)N1c1ccccc1", "growth": "103% (inactive)"}
{"smiles": "CC(=O)ON=C1C=CC(=C(C#N)c2ccccc2)C=C1", "growth": "40.8% (inactive)"}
{"smiles": "O=C(Nc1cccc(Br)c1)Oc1ccc(Cl)c2cccnc12", "growth": "2% [100 µM] (active)"}
{"smiles": "CN(C)C(=O)SC1=C(c2c(Cl)cccc2Cl)C(=O)c2ccccc21", "growth": "-22.5% (active)"}
{"smiles": "COC(=O)c1nc(=S)[nH]c(C(=O)OC)c1C(=O)c1ccc2ccccc2c1", "growth": "103% (inactive)"}
{"smiles": "O=C1OCc2cccc3cccc1c23", "growth": "92.6% (inactive)"}
{"smiles": "C/C=C1\\SC(=S)NC1=O", "growth": "103% (inactive)"}
{"smiles": "CCN(CC)CC(C)(C)C(=O)/C=C/c1ccc(Cl)c(Cl)c1", "growth": "2.21% (active)"}
{"smiles": "CCCCCC(CCCCC)C(=O)O", "growth": "96.1% (inactive)"}
{"smiles": "CC(=O)Nc1cccc2cc(O)ccc12", "growth": "111% (inactive) and 108% (inactive) and 98.5% (inactive)"}
{"smiles": "O=[N+]([O-])c1ccc2c(N=Nc3ccc4ccccc4c3O)c(O)cc(S(=O)(=O)O)c2c1", "growth": "91.7% (inactive)"}
{"smiles": "O=C(Nc1ccc(F)cc1)ON=C1CCCCC1", "growth": "95.3% [100 µM] (inactive)"}
{"system": "MOLT-4 leukemia", "assay": "NCI-60 one-dose screen, 48 h (100 = growth as untreated, 0 = no growth, -100 = all killed)", "conditions": "100 µM", "method": "as §1, §2, §3, §4"}
{"smiles": "COc1ccc(-c2cscc2N)cc1", "growth": "38.6% (inactive)"}
{"smiles": "O=C(Nc1c(Cl)cccc1Cl)Oc1cccc2cccnc12", "growth": "8.36% (active)"}
{"smiles": "O=C(Nc1cccc(Br)c1)Oc1cccc2cccnc12", "growth": "-0.787% (active)"}
